Hits are enriched below; roughly 17% of the tested compounds scored in any of these assays.
TDP1 cell CPT = qHTS for Inhibitors of human tyrosyl-DNA phosphodiesterase 1 (TDP1): qHTS in cells in presence of CPT. chicken DT40 Tdp1-/-;hTDP1 cells + 20 nM CPT, ATP luminescence, 48 h. Potency, µM (top dose mostly 46.2 µM), actives largely listed as inhibitors. 420,000 tested, 12% active. AID 686979, 2013; note: nearly all actives have a fitted effect of over 55% in size
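Cell growth measured by CellTiter-Glo luminescence after a minimum 48 h, 37 C compound exposure with 20 nM CPT in Tdp1-knockout DT40 cells stably expressing hTDP1, seeded 400/well; qHTS titration format.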
TGFb SMAD3 inh = qHTS for Inhibitors of TGF-b | HepG2 CAGA-GFP TGF-b/SMAD3 reporter, GFP fluorescence, 18 h; TGF-beta stimulated, 500 pg/mL final | Potency, µM (titrated, usually from 46.1 µM), usual class: inhibitors | 410,000 tested, 1.2% active | AID 588855, 2011; note: nearly all actives have a fitted effect of over 65% in size
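GFP signal (ex488/em500-530) from TGF-beta-stimulated HEPG2 CAGA-GFP cells, 500 pg/mL final, 18 h at 37 degrees C in DMEM plus 1% FBS, normalized to unstimulated and DMSO-stimulated controls.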
ATXN2 expr inh = Primary qHTS for Inhibitors of ATXN expression; HEK-293 ATXN2-luciferase reporter, luminescence, 24 h; 360,000 tested, 0.72% active; Potency, µM (doses to about 57 µM), usual class: inhibitors; note: nearly all actives have a fitted effect of over 55% in size
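qHTS (up to 57 uM final) was run with 24 h compound exposure of reporter cells at 37 °C. Each well was multiplexed: SteadyGlo luminescence measured ATXN2-luciferase expression after a fluorogenic Gly-Phe-AFC viability readout (25 uM final).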
DT40 TDP1 no CPT = qHTS for Inhibitors of human tyrosyl-DNA phosphodiesterase 1 (TDP1): qHTS in cells in absence of CPT; DT40 Tdp1-/- hTDP1 cells, no CPT, ATP luminescence, 48 h; Potency, µM (top dose mostly 46.2 µM), hits mostly inhibitors; 420,000 tested, 15% active; AID 686978, 2013; note: nearly all actives have a fitted effect of over 55% in size
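Growth kinetics read by CellTiter-Glo luminescence after ≥48 hr at 37 °C. Cells: DT40 Tdp1-/- stably carrying human TDP1, 400 per well, compound exposure in the absence of CPT (DMSO vehicle).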
HepG2 viability = qHTS for Inhibitors of TGF-b: Cytotox Counterscreen; HepG2 CAGA-GFP viability, ATP luminescence, 18 h; Potency, µM (series often up to 46.1 µM), actives largely listed as cytotoxic; 410,000 tested, 0.76% active
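HepG2 CAGA-GFP cells (1000/well, DMEM with 1% FBS) received compound, then TGF-beta at 500 pg/mL final, and were incubated 18 hours at 37 degrees C. Viability was read by CellTiter-Glo luminescence. Media-only wells were set as complete cell-killing and DMSO as no toxicity.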
ATXN viability = Viability Counterscreen for Primary qHTS for Inhibitors of ATXN expression. 400,000 tested, 0.49% active. S2 cells (HEK-293 line with an ATXN2-luciferase reporter) viability, CellTiter-Fluor protease fluorescence, 24 h. Potency, µM (series often up to 56.7 µM), most hits filed as cytotoxic. AID 651635, 2014; note: nearly all actives have a fitted effect of over 40% in size
Each line names hits and unclear results; the compound was inactive in the other large screens. Calls come from the whole dose curve; as a rule, active = well fitted curve in the direction sought with a large enough effect; inconclusive = small, poorly fitted or top-dose-only effect, or another doubt; inactive = no such curve, though single readings can be large; an effect the other way counts as inactive or inconclusive.

COc1ccc(-c2oc3ncnc(NCCCN(C)C)c3c2-c2ccc(OC)cc2)cc1	TDP1 cell CPT inconclusive, TGFb SMAD3 inh inconclusive, ATXN2 expr inh inconclusive, DT40 TDP1 no CPT 18.4µM, ATXN viability inconclusive
CNC(=O)c1nn(C)c2c1C(C)(C)Cc1cnc(Nc3ccc(N4CCN(C)CC4)cc3)nc1-2	ATXN2 expr inh 1.7µM (no result: TDP1 cell CPT, TGFb SMAD3 inh, DT40 TDP1 no CPT, HepG2 viability, ATXN viability)
Cc1ccc(C(=O)N(Cc2cc3cc4c(cc3nc2N2CCOCC2)CCC4)CC2CCCO2)s1 (stereo not given)	none (no result: TGFb SMAD3 inh, ATXN2 expr inh, HepG2 viability)
COc1ccc(CNC(=O)C2CCN(S(=O)(=O)Cc3ccccc3)CC2)cc1	TDP1 cell CPT inconclusive
O=S(=O)(c1ccc(OC(F)(F)F)cc1)N1CCC(c2nc3ccccc3s2)CC1	none (no result: ATXN2 expr inh, ATXN viability)
Cc1ccc2nc3c(nc2c1C)C(O)=C3O	TDP1 cell CPT 14.6µM, DT40 TDP1 no CPT inconclusive
N#C/C(=C/c1ccc(-c2ccccc2[N+](=O)[O-])o1)C(N)=O	none
CCOc1ccc(S(=O)(=O)Nc2ccc(C(=O)N3CCCC3)cc2)cc1	none
CCN(CC)C(=O)CSc1nc(-c2cccs2)cc(-c2cccs2)c1C#N	TDP1 cell CPT 23µM, DT40 TDP1 no CPT inconclusive
COc1cc(-c2nc3cnccn3c2Nc2ccc3c(c2)OCCO3)ccc1O	TDP1 cell CPT inconclusive, DT40 TDP1 no CPT inconclusive
COc1ccc(NC(=O)COC(=O)CN2C(=O)c3ccccc3C2=O)cc1	none
CC(C)CN1CCC(=O)N(CCO)CC1	none
Cc1ccccc1NC(=S)NCc1cccn1C	none
O=C1c2ccccc2C(Nc2ccc3nc(-c4cccnc4)[nH]c3c2)N1Cc1ccco1 (stereo not given)	TDP1 cell CPT 9.2µM, DT40 TDP1 no CPT 7.31µM, ATXN viability inconclusive
O=C(NCc1ccccc1)c1ccc(NC(=O)c2nsc3ccccc23)cc1	TDP1 cell CPT inconclusive, DT40 TDP1 no CPT inconclusive
COc1ccc(OC)c(CN2C(=O)c3ccccc3C2c2nnnn2C2CCCC2)c1 (stereo not given)	TDP1 cell CPT inconclusive, DT40 TDP1 no CPT 16.4µM (no result: TGFb SMAD3 inh, HepG2 viability)
Cc1ccc(C(=O)/C=C/c2ccc(-c3ccccc3[N+](=O)[O-])o2)cc1	TDP1 cell CPT inconclusive, DT40 TDP1 no CPT 18µM
CCS(=O)(=O)N1CCN(c2ccc(C(=O)NC34CC5CC(CC(C5)C3)C4)cc2[N+](=O)[O-])CC1	TDP1 cell CPT 12µM, DT40 TDP1 no CPT 7.3µM, ATXN viability inconclusive
CCN1C[C@@H]2[C@@H]3C(=O)N(C)C(=O)[C@@H]3[C@](C)(C1=O)N2C(=O)c1ccc(F)cc1	none
Cc1cc(-c2nnc3n2N=C(c2ccccc2)CS3)n[nH]1	none (no result: ATXN viability)
CCC(C)c1ccccc1NC(=O)CN(C)CCOc1ccc(Cl)cc1 (stereo not given)	TDP1 cell CPT inconclusive, DT40 TDP1 no CPT 23.1µM
O=C(c1ccccc1Cl)N1CCCCC1CCN1CCOCC1 (stereo not given)	none (no result: ATXN2 expr inh, ATXN viability)
COc1ccc(/C=C/C(=O)C23CC4CC(CC(C4)C2)C3)cc1CN1CCOCC1	TDP1 cell CPT inconclusive, TGFb SMAD3 inh inconclusive, DT40 TDP1 no CPT 18µM (no result: ATXN2 expr inh)
C[C@@H](C(=O)Nc1cccnc1)n1c(=O)[nH]c2ccccc2c1=O	none (no result: ATXN2 expr inh)

Compound activity (PubChem BioAssay)
